The campaign covered roughly 27,000 compounds. About 120 (0.44%) were called active. What follows is part of a selection rich in actives, with near analogues and random picks from the rest. A number with no mark means an inactive call. Cut-off read from the data, not from the text of the source: active = inhibition above about 20%; inconclusive = no clear call, values can overlap the other calls; inactive = below that.

The experiment deals with Serine/threonine-protein kinase 33 (Homo sapiens) (UniProt Q9BYT3). As to the kind of experiment: STK33 kinase inhibitors, primary screen, biochemical, luminescence, ADP-Glo, MBP substrate (AID 2322). The conditions noted are these: at 12.5 µM, stronger effect = higher value. A general note: ADP-Glo first removes unused ATP, then detects ADP through luciferase.
Chain of Serine/threonine-protein kinase 33 (Homo sapiens) (Q9BYT3 whole entry, looked up): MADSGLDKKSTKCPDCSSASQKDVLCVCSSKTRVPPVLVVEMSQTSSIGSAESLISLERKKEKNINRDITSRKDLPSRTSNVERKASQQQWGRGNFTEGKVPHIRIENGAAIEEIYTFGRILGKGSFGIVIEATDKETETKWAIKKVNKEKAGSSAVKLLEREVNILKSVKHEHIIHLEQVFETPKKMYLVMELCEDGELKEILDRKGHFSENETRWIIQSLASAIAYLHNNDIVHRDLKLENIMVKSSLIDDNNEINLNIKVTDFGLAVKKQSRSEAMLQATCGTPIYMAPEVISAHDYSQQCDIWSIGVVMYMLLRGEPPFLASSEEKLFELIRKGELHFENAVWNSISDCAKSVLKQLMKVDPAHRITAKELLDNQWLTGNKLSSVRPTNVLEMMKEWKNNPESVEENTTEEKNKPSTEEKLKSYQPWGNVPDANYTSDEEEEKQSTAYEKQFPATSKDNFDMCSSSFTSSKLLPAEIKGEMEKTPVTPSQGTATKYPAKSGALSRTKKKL
By inhibition is commonly meant the relative decrease from the control value, in per cent. Take `O=[N+]([O-])c1cccc(NC(=S)Nc2nn(Cc3ccc(Cl)cc3Cl)cc2Cl)c1`: the inhibition is 1%.

As for `COc1ccc(Cl)cc1N(CC(=O)Nc1ccc(Br)c(Cl)c1)S(C)(=O)=O`, the inhibition is 1.17%.

Consider `COc1ccc(-c2cc(C(F)(F)F)n3nc(C(=O)NCCCN4CCOCC4)cc3n2)cc1OC`, for which the inhibition was -3.3%.

Regarding `CS(=O)(=O)N(CC(=O)NC1CC1)c1ccc(Cl)c(C(F)(F)F)c1`, the inhibition is -1.46%.

Regarding `CNC[C@H]1OCc2cnnn2CCCC(=O)N([C@H](C)CO)C[C@@H]1C`, the inhibition was 2.08%.

As for `Cc1ccc(NC(=O)CCCN2C(=O)c3ccccc3C2=O)cc1`, the inhibition is 0.883%.

As for `O=C(CN1C(=O)COc2ccc(Cl)cc21)Nc1ccc(N2CCOCC2)cc1`, the inhibition is 6.98%.

With `O=C1O[C@@H](c2ccccc2)[C@@H](c2ccccc2)N2[C@@H](c3ccccc3OCCO)[C@]3(C(=O)Nc4ccc(C#CC5(O)CCCCCC5)cc43)[C@@H](C(=O)N3CCN(c4ncccn4)CC3)[C@H]12`, the inhibition is 10.1%.

In the case of `O=C(CSc1nnc(-c2cccs2)n1-c1ccccc1Cl)Nc1cccc(C(=O)O)c1`, the inhibition is -0.392%.

As for `O=C(CCn1nc(-c2ccccc2)c2ccccc2c1=O)Nc1cccc(Br)c1`, the inhibition was 8.57%.

Consider `CC(C)c1ccc(OCC(O)Cn2cnc3ccccc32)cc1` (stereo not drawn), for which the inhibition is 0.565%.

For `O=C(O)CCNS(=O)(=O)c1ccc2c(c1)OCCO2`, the inhibition was 1.73%.

Consider `C(=C\c1nn2c(C3COc4ccccc4O3)nnc2s1)/c1ccccc1` (stereo not drawn), for which the inhibition is -1.1%.

For the molecule `COc1ccc(CCNC(=S)Nc2c(C)n(C)n(-c3ccccc3)c2=O)cc1OC`, the inhibition is 0.317%.

As to `COC(=O)c1c(NC(=S)Nc2ccc(OC)cc2[N+](=O)[O-])sc2c1CCC(C)C2` (stereo not drawn), the inhibition was -1.18%.

On to `Cc1ccc(N(CC(=O)Nc2ccccc2Sc2ccccc2)S(C)(=O)=O)c(C)c1`, for which the inhibition is -1.72%.

As for `O=C(CSc1nnc(-c2ccccc2)n1-c1ccc(Cl)cc1)Nc1ccc(Cl)cc1`, the inhibition is -3.34%.

Regarding `CCOc1ccc(NC(=O)CSc2nccc(C)n2)cc1`, the inhibition is -0.939%.

Consider `O=C(CSc1nnc2c(n1)[nH]c1ccccc12)Nc1cccc(C(F)(F)F)c1`, for which the inhibition was 0.0503%.

Turning to `COC(=O)c1ccc(NC(=O)CN(c2ccc(C)c(Cl)c2)S(C)(=O)=O)cc1`, the inhibition is -2.86%.

As for `C[C@H](CO)N1C[C@H](C)[C@H](CN(C)S(C)(=O)=O)Oc2ncc(C#CCN(C)C)cc2C1=O`, the inhibition is 3.31%.

As to `C[C@H](CO)N1C[C@H](C)[C@H](CN(C)S(=O)(=O)c2cccc(F)c2)OCc2cnnn2CCCC1=O`, the inhibition was 1.75%.

`O=C(NCc1ccccn1)c1ccccc1C(=O)c1ccccc1`: the inhibition is -3.58%.

In the case of `COc1ccc(C)cc1S(=O)(=O)N1CCCC(C(=O)Nc2ccccc2C(F)(F)F)C1` (stereo not drawn), the inhibition is 1.43%.

With `c1ccc(-n2c(SCc3nc4ccccc4s3)nnc2-c2ccncc2)cc1`, the inhibition is 1.5%.

For `COc1ccc(N(CC(=O)Nc2cccnc2)S(C)(=O)=O)c(OC)c1`, the inhibition is 1.05%.

`CCc1cc(Br)cc(C)c1NC(=O)CSc1nnc(-c2ccc(Cl)cc2)n1C`: the inhibition is 3.71%.

Take `COC(=O)c1c(-c2cccnc2)csc1NC(=O)c1cc(-c2ccc(C)o2)nc2ccccc12`: the inhibition is 9.69%.

`COc1ccc(NC(=O)COc2cc(C)c(Br)c(C)c2)c([N+](=O)[O-])c1`: the inhibition is -1.64%.

As for `Cc1nnc(SCC(=O)Nc2cc(C(F)(F)F)ccc2Cl)s1`, the inhibition is 3.42%.

With `C[C@@H]1CN([C@H](C)CO)C(=O)c2cc(NC(=O)Nc3ccc4c(c3)OCO4)ccc2O[C@H]1CN(C)Cc1ccc(-c2ccccc2)cc1`, the inhibition was 0.655%.

Consider `Cc1nn(CC(=O)NCc2ccccn2)c(C)c1[N+](=O)[O-]`, for which the inhibition was -1.47%.

With `C[C@H](CO)N1C[C@H](C)[C@@H](CN(C)C(=O)C2CCCCC2)OCc2cnnn2CCCC1=O`, the inhibition is 0.882%.

On to `O=[N+]([O-])c1ccccc1-c1ccc(CN2CCN3CCCC3C2C2CCCCC2)o1` (stereo not drawn), for which the inhibition is -1.45%.

Turning to `C[C@@H]1CN([C@@H](C)CO)C(=O)Cc2cc(NC(=O)C3CCCCC3)ccc2O[C@@H]1CN(C)Cc1ccncc1`, the inhibition is 0.459%.

On to `O=C(O)CCCC(=O)Nc1ccc(F)cc1`, for which the inhibition was -2.71%.

For the molecule `CCn1c(SCC(=O)Nc2ccc3c(c2)OCCO3)nnc1-c1ccncc1`, the inhibition was 0.907%.

Take `S=c1cc(-c2ccccc2)oc(-c2ccccc2)c1`: the inhibition is 9.05%.

Consider `Cc1cccc(NC(=O)CSc2nnc3c4ccccc4nc(-c4ccccc4)n23)c1`, for which the inhibition is -2.64%.

Turning to `Cc1ccc(-c2nnc(SCC(=O)Nc3ccccc3OC(F)F)o2)cc1`, the inhibition is 2.8%.

Turning to `CC(=O)Nc1ccc(S(=O)(=O)NC2(C(F)(F)F)C(=O)N(Cc3ccc(F)cc3)C3=C2C(=O)CC(C)(C)C3)cc1` (stereo not drawn), the inhibition was -0.346%.

Turning to `Cc1ccc(-c2nc(S(=O)(=O)c3ccc(Br)cc3)c(SCC(N)=O)o2)cc1`, the inhibition is 4.38%.

On to `Cc1ccc2oc3c(c(=O)c2c1)C(c1ccc([N+](=O)[O-])cc1)N(CCCN1CCOCC1)C3=O` (stereo not drawn), for which the inhibition was -0.738%.

With `CN(CC(=O)Nc1ccccc1C#N)S(=O)(=O)c1ccc2ccccc2c1`, the inhibition is 1.4%.

Take `CCN(CC)C(=O)c1ccc(O)c(OC)c1`: the inhibition is 1.6%.

As for `COc1cc(OC)c(NC(=O)CSc2nnc(-c3ccncc3)n2-c2ccccc2)cc1Cl`, the inhibition was -1.55%.

Take `Nc1ccc2c3c(cccc13)C(=O)NC2=O`: the inhibition was 28.5% (active).

For `O=C(NCc1ccco1)c1ccc2c(c1)C(=O)N(Cc1cccnc1)C2=O`, the inhibition was -0.956%.

Consider `CC(=O)OC[C@H]1O[C@@H](Oc2c(-c3ccc(O)c(O)c3)oc3cc(O)cc(O)c3c2=O)[C@H](O)[C@@H](O)[C@@H]1O`, for which the inhibition was 6.14%.

Regarding `Cc1ccc(-c2ccc(CCC(=O)O)n2-c2ccc(C(N)=O)cc2)cc1`, the inhibition is -3.89%.

As for `Nc1cc(N)nc(SCC(=O)c2ccc(Br)cc2)n1`, the inhibition is 1.93%.

For `CN(CC(=O)Nc1c(F)cccc1F)S(=O)(=O)c1ccc(Cl)cc1`, the inhibition is 0.176%.

For the molecule `C[C@H]1CN([C@@H](C)CO)C(=O)CCCn2nncc2CO[C@@H]1CN(C)S(=O)(=O)c1cccc(C#N)c1`, the inhibition is 4.45%.

Take `COC(=O)c1cc(OC)c(OC)cc1NC(=O)COc1ccc(Cl)cc1`: the inhibition was -1.45%.

Take `C[C@@H]1CN([C@@H](C)CO)C(=O)Cc2cc(NC(=O)Nc3ccc4c(c3)OCO4)ccc2O[C@@H]1CN(C)CC1CCCCC1`: the inhibition was 1.59%.

As for `Cc1ccc(S(=O)(=O)N(C)C[C@H]2Oc3ccc(NC(=O)Nc4cccc5ccccc45)cc3CC(=O)N([C@H](C)CO)C[C@H]2C)cc1`, the inhibition is 5.7%.

With `O=C(CSc1nc2ccccc2s1)c1cc2ccccc2oc1=O`, the inhibition was -1.09%.

`O=C(CCn1cnc2ccccc2c1=O)Nc1cccc(C(F)(F)F)c1`: the inhibition is -2.03%.

On to `CN(CC(=O)Nc1ccc(F)cc1)S(=O)(=O)c1ccccc1`, for which the inhibition is -1.62%.

With `CCc1cc(C(=O)OC)c(NC(=O)CC2Sc3ccc(C(F)(F)F)cc3NC2=O)s1` (stereo not drawn), the inhibition is 26.1% (active).

For `CC(C)=CCCC(C)(O)C(O)Cc1cc(C(=O)O)cc(CC=C(C)C)c1O` (stereo not drawn), the inhibition is -4.79%.

Regarding `CCOC(=O)C(C)Sc1ncnc2c1sc1nc(N3CCOCC3)c3c(c12)CC(C)(C)OC3` (stereo not drawn), the inhibition was -0.767%.

`Cc1ccc(-n2c(SCC(=O)Nc3cccc(C)c3C)nc3ccccc3c2=O)cc1`: the inhibition is -0.698%.

For the molecule `CN1CCN(S(=O)(=O)c2ccc(NC(=O)C3CC=CCC3C(=O)O)cc2)CC1` (stereo not drawn), the inhibition was -6.02%.

On to `CC(C)S(=O)(=O)NCC1CCN(Cc2cccc(OCCO)c2)CC1`, for which the inhibition was -4.57%.

For `Cc1ccc2nc(-c3ccncc3)cc(C(=O)NCc3ccccn3)c2c1`, the inhibition was -5.08%.

As for `Cc1noc(C)c1S(=O)(=O)Nc1ccc2c(c1)CC(=O)N([C@@H](C)CO)C[C@H](C)[C@@H](CN(C)S(=O)(=O)c1cn(C)cn1)O2`, the inhibition is 1.65%.

`Cc1ccc(-c2nnc(Nc3ccc(C(=O)N(C)C)cc3)c3ccccc23)cc1S(N)(=O)=O`: the inhibition is 1.54%.

For the molecule `COc1cc(/C=C/C(=O)NCCc2ccc(O)cc2)ccc1O`, the inhibition was -4.2%.

As to `Cc1ccc2nc(-c3ccc(Cl)c(NC(=O)COc4ccc(Br)cc4)c3)oc2c1`, the inhibition was 0.49%.

For the molecule `C[C@@H]1CN([C@H](C)CO)C(=O)Cc2cc(NC(=O)CCCN(C)C)ccc2O[C@H]1CN(C)S(=O)(=O)c1cccs1`, the inhibition was -0.927%.

As for `Cn1c(=O)c2c(nc(SCC(=O)NC(C)(C)C)n2Cc2ccccc2F)n(C)c1=O`, the inhibition is -1.84%.

Turning to `O=C(CSc1nc2ccc(NC(=O)c3ccccc3Cl)cc2s1)Nc1ccc(F)cc1`, the inhibition is 0.13%.

For the molecule `O=C(NCCCn1ccnc1)c1cc2c(s1)CCCC2`, the inhibition is -4.73%.

For the molecule `Cc1ccc(CN(C)C[C@H]2OCc3cn(nn3)CCCC(=O)N([C@@H](C)CO)C[C@H]2C)cc1`, the inhibition was 3.49%.

With `CCOc1c(S(=O)(=O)NCc2cccnc2)ccc(Cl)c1Cl`, the inhibition was 3.15%.

`COC(=O)c1ccccc1NC(=O)CSc1n[nH]c(-c2ccncc2)n1`: the inhibition was 2.87%.

Regarding `O=C(CCn1nc(-c2ccc(Cl)cc2)c2ccccc2c1=O)Nc1ccc(Br)cc1`, the inhibition was -3.22%.

These data come from PubChem BioAssay AID2322 (Broad Institute, 2010).
